Our source for the binding signal values is paper PMC11006913.

What all share (test): PBM; 200 nM protein, PBS
Common to all, as to settings: dsDNA, one strand shown

Assay [1] deals with SHOX (Homo sapiens, UniProt O15266 103-189).
The target of assay [2] is SHOX (Homo sapiens, UniProt O15266 103-189, R173C).
The target in assay [3] is ALX3 (Homo sapiens, UniProt O95076 139-225, N203Q).
The target of assay [4] is ALX3 (Homo sapiens, UniProt O95076 139-225).
Assay [5] has as its target ALX3 (Homo sapiens, UniProt O95076 139-225, L168Q).
Assay [6] addresses ALX3 (Homo sapiens, UniProt O95076 139-225, L168V).
The target in assay [7] is ALX3 (Homo sapiens, UniProt O95076 139-225, N203S).
Assay [8] has as its target HOXD13 (Homo sapiens, UniProt P35453 263-343, T313R).
The target in assay [9] is HOXD13 (Homo sapiens, UniProt P35453 263-343).
Assay [10] concerns the target HOXD13 (Homo sapiens, UniProt P35453 263-343, T313A).
Assay [11] deals with ALX1 (Homo sapiens, UniProt Q15699 118-204, L144V).
The target in assay [12] is ALX1 (Homo sapiens, UniProt Q15699 118-204, L144R).
Assay [13] concerns the target VAX1 (Homo sapiens, UniProt Q5SQQ9 86-172).
In assay [14] the target is VAX1 (Homo sapiens, UniProt Q5SQQ9 86-172, T142I).
Assay [15] deals with ALX1 (Homo sapiens, UniProt Q15699 118-204).
Assay [16] has as its target VAX1 (Homo sapiens, UniProt Q5SQQ9 86-172, K157R).
Assay [17] has as its target PITX2 (Homo sapiens, UniProt Q99697 72-157).

Chain of SHOX (Homo sapiens, UniProt O15266 103-189, R173C) (O15266 103-189 R173C): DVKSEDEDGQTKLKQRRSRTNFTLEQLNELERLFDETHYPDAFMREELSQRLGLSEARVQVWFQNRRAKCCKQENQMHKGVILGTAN
Chain of HOXD13 (Homo sapiens, UniProt P35453 263-343) (P35453 263-343): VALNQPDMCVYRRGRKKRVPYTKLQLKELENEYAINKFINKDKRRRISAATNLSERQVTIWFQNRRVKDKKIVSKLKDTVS
Chain of SHOX (Homo sapiens, UniProt O15266 103-189) (O15266 103-189): as the sequence (O15266 103-189 R173C) above, with C71R counted along it
Chain of HOXD13 (Homo sapiens, UniProt P35453 263-343, T313A) (P35453 263-343 T313A): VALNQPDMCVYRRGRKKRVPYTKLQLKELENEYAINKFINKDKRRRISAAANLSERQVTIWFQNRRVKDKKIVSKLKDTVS
Chain of HOXD13 (Homo sapiens, UniProt P35453 263-343, T313R) (P35453 263-343 T313R): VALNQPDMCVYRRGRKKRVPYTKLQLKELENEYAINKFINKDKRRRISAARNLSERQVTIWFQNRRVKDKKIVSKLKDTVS
Chain of ALX3 (Homo sapiens, UniProt O95076 139-225) (O95076 139-225): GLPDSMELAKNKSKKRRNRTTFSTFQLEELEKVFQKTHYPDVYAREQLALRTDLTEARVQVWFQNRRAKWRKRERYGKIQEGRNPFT
Chain of ALX3 (Homo sapiens, UniProt O95076 139-225, N203S) (O95076 139-225 N203S): as the sequence (O95076 139-225) above, with N65S counted along it
Chain of ALX3 (Homo sapiens, UniProt O95076 139-225, N203Q) (O95076 139-225 N203Q): as the sequence (O95076 139-225) above, with N65Q counted along it
Chain of ALX3 (Homo sapiens, UniProt O95076 139-225, L168Q) (O95076 139-225 L168Q): as the sequence (O95076 139-225) above, with L30Q counted along it
Chain of ALX3 (Homo sapiens, UniProt O95076 139-225, L168V) (O95076 139-225 L168V): as the sequence (O95076 139-225) above, with L30V counted along it
Chain of VAX1 (Homo sapiens, UniProt Q5SQQ9 86-172, T142I) (Q5SQQ9 86-172 T142I): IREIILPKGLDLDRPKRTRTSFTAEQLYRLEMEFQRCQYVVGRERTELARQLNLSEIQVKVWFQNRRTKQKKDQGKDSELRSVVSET
Chain of VAX1 (Homo sapiens, UniProt Q5SQQ9 86-172) (Q5SQQ9 86-172): as the sequence (Q5SQQ9 86-172 T142I) above, with I57T counted along it
Chain of VAX1 (Homo sapiens, UniProt Q5SQQ9 86-172, K157R) (Q5SQQ9 86-172 K157R): as the sequence (Q5SQQ9 86-172 T142I) above, with I57T, K72R counted along it
Chain of ALX1 (Homo sapiens, UniProt Q15699 118-204, L144R) (Q15699 118-204 L144R): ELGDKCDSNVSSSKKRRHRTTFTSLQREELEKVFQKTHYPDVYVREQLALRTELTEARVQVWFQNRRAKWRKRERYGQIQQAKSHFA
Chain of ALX1 (Homo sapiens, UniProt Q15699 118-204, L144V) (Q15699 118-204 L144V): as the sequence (Q15699 118-204 L144R) above, with R27V counted along it
Chain of ALX1 (Homo sapiens, UniProt Q15699 118-204) (Q15699 118-204): as the sequence (Q15699 118-204 L144R) above, with R27L counted along it

CCGAAGCG: the binding signal in assay [1] is 7.16 upbm affinity estimate (log intensity, higher = more binding, comparable within an allelic series); in assay [2] it was 7.24 upbm affinity estimate (log intensity, higher = more binding, comparable within an allelic series).
With AGGGTCGG, the binding signal in assay [1] is 7.15 upbm affinity estimate (log intensity, higher = more binding, comparable within an allelic series); in [2], 7.14 upbm affinity estimate (log intensity, higher = more binding, comparable within an allelic series).
Take CCTGGGGC: the binding signal in [1] was 7.08 upbm affinity estimate (log intensity, higher = more binding, comparable within an allelic series); in assay [3], 7.67 upbm affinity estimate (log intensity, higher = more binding, comparable within an allelic series); in assay [2], 7.09 upbm affinity estimate (log intensity, higher = more binding, comparable within an allelic series); in [4], 7.69 upbm affinity estimate (log intensity, higher = more binding, comparable within an allelic series); in [5] it was 7.69 upbm affinity estimate (log intensity, higher = more binding, comparable within an allelic series); in assay [6], 7.65 upbm affinity estimate (log intensity, higher = more binding, comparable within an allelic series). The binding signal in assay [7] is 7.61 upbm affinity estimate (log intensity, higher = more binding, comparable within an allelic series).
On to AGGGCAGC, for which the binding signal in [1] was 6.98 upbm affinity estimate (log intensity, higher = more binding, comparable within an allelic series); in [8], 9.54 upbm affinity estimate (log intensity, higher = more binding, comparable within an allelic series); in assay [2] it was 7.18 upbm affinity estimate (log intensity, higher = more binding, comparable within an allelic series); in assay [9], 9.49 upbm affinity estimate (log intensity, higher = more binding, comparable within an allelic series); in assay [10] it was 9.66 upbm affinity estimate (log intensity, higher = more binding, comparable within an allelic series).
For CAGCCGCG, the binding signal is 7.08 upbm affinity estimate (log intensity, higher = more binding, comparable within an allelic series) in [1]; 6.48 upbm affinity estimate (log intensity, higher = more binding, comparable within an allelic series) in [11]; 7.74 upbm affinity estimate (log intensity, higher = more binding, comparable within an allelic series) in assay [3]; 7.07 upbm affinity estimate (log intensity, higher = more binding, comparable within an allelic series) in [2]; 6.44 upbm affinity estimate (log intensity, higher = more binding, comparable within an allelic series) in assay [12]; 7.7 upbm affinity estimate (log intensity, higher = more binding, comparable within an allelic series) in assay [4]. The binding signal in assay [13] is 7 upbm affinity estimate (log intensity, higher = more binding, comparable within an allelic series); in [5], 7.68 upbm affinity estimate (log intensity, higher = more binding, comparable within an allelic series); in assay [6], 7.67 upbm affinity estimate (log intensity, higher = more binding, comparable within an allelic series); in assay [14] it was 7.24 upbm affinity estimate (log intensity, higher = more binding, comparable within an allelic series); in assay [15], 6.47 upbm affinity estimate (log intensity, higher = more binding, comparable within an allelic series); in assay [7] it was 7.74 upbm affinity estimate (log intensity, higher = more binding, comparable within an allelic series). For the same sequence, in assay [16], the binding signal was 7.13 upbm affinity estimate (log intensity, higher = more binding, comparable within an allelic series).
With CCGGGACG, the binding signal in assay [1] is 7.24 upbm affinity estimate (log intensity, higher = more binding, comparable within an allelic series); in [2] it was 7.27 upbm affinity estimate (log intensity, higher = more binding, comparable within an allelic series).
CGCTACCC: the binding signal in assay [1] was 7.24 upbm affinity estimate (log intensity, higher = more binding, comparable within an allelic series); in assay [2], 7.33 upbm affinity estimate (log intensity, higher = more binding, comparable within an allelic series).
As to ACCCGCCC, the binding signal is 7.27 upbm affinity estimate (log intensity, higher = more binding, comparable within an allelic series) in assay [1] and 7.22 upbm affinity estimate (log intensity, higher = more binding, comparable within an allelic series) in assay [2].
Turning to GGCCAGAC, the binding signal was 7.3 upbm affinity estimate (log intensity, higher = more binding, comparable within an allelic series) in assay [1] and 7.26 upbm affinity estimate (log intensity, higher = more binding, comparable within an allelic series) in assay [2].
As to AGCCGCCG, the binding signal was 7.12 upbm affinity estimate (log intensity, higher = more binding, comparable within an allelic series) in assay [1]; 9.48 upbm affinity estimate (log intensity, higher = more binding, comparable within an allelic series) in [8]; 7.19 upbm affinity estimate (log intensity, higher = more binding, comparable within an allelic series) in assay [2]; 9.52 upbm affinity estimate (log intensity, higher = more binding, comparable within an allelic series) in assay [9]; 9.57 upbm affinity estimate (log intensity, higher = more binding, comparable within an allelic series) in assay [10].
Consider CCAAGGAG, for which the binding signal in assay [1] was 7.32 upbm affinity estimate (log intensity, higher = more binding, comparable within an allelic series); in assay [2], 7.21 upbm affinity estimate (log intensity, higher = more binding, comparable within an allelic series).
Regarding CTCCTCCC, the binding signal in assay [1] is 7.03 upbm affinity estimate (log intensity, higher = more binding, comparable within an allelic series); in [2], 7.12 upbm affinity estimate (log intensity, higher = more binding, comparable within an allelic series).
For CTGAGGCA, the binding signal was 7.29 upbm affinity estimate (log intensity, higher = more binding, comparable within an allelic series) in assay [1] and 7.31 upbm affinity estimate (log intensity, higher = more binding, comparable within an allelic series) in assay [2].
Turning to AGCCACCG, the binding signal in assay [1] is 7.07 upbm affinity estimate (log intensity, higher = more binding, comparable within an allelic series); in assay [8], 9.53 upbm affinity estimate (log intensity, higher = more binding, comparable within an allelic series); in assay [2], 7.05 upbm affinity estimate (log intensity, higher = more binding, comparable within an allelic series); in assay [9], 9.56 upbm affinity estimate (log intensity, higher = more binding, comparable within an allelic series); in assay [10] it was 9.66 upbm affinity estimate (log intensity, higher = more binding, comparable within an allelic series).
Regarding CCCCGAAC, the binding signal in assay [1] is 7.23 upbm affinity estimate (log intensity, higher = more binding, comparable within an allelic series); in [2] it was 7.26 upbm affinity estimate (log intensity, higher = more binding, comparable within an allelic series).
For AGCTGTCC, the binding signal was 7.1 upbm affinity estimate (log intensity, higher = more binding, comparable within an allelic series) in [1] and 7.23 upbm affinity estimate (log intensity, higher = more binding, comparable within an allelic series) in assay [2].
Consider GCCAGGGA, for which the binding signal in [1] was 7.22 upbm affinity estimate (log intensity, higher = more binding, comparable within an allelic series); in assay [2], 7.13 upbm affinity estimate (log intensity, higher = more binding, comparable within an allelic series).
CGGCCTGA: the binding signal in assay [1] is 7.33 upbm affinity estimate (log intensity, higher = more binding, comparable within an allelic series); in assay [2] it was 7.17 upbm affinity estimate (log intensity, higher = more binding, comparable within an allelic series).
Consider CCGTGGCC, for which the binding signal in assay [1] was 7.18 upbm affinity estimate (log intensity, higher = more binding, comparable within an allelic series); in [2], 7.22 upbm affinity estimate (log intensity, higher = more binding, comparable within an allelic series).
Take TATTAGGA: the binding signal in assay [1] is 10.1 upbm affinity estimate (log intensity, higher = more binding, comparable within an allelic series); in assay [17], 9.87 upbm affinity estimate (log intensity, higher = more binding, comparable within an allelic series).
On to CTCCGAAC, for which the binding signal in assay [1] was 7.18 upbm affinity estimate (log intensity, higher = more binding, comparable within an allelic series); in assay [2], 7.23 upbm affinity estimate (log intensity, higher = more binding, comparable within an allelic series).
As to CCAGAGGC, the binding signal in [1] was 7.17 upbm affinity estimate (log intensity, higher = more binding, comparable within an allelic series); in assay [2], 7.18 upbm affinity estimate (log intensity, higher = more binding, comparable within an allelic series).
